# In PubChem BioAssay AID651642 (Sanford-Burnham Center for Chemical Genomics, 2012):
# Activity calls are given as the source filed them.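 Rule for the calls: active = average half-effect concentration of 10 µM or less in every one of the four cell panels; inactive = the rest.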
# Test system: HL-1
# Test: protection of cardiomyocytes from stress damage, SAR follow-up, cell-based, panel, H9c2 and HL-1, H2O2, 2-deoxyglucose, ATP luminescence (AID 651642)
# Settings: H9c2/HL-1 cardiomyocyte 2-deoxyglucose damage, mean of runs, with 2-deoxyglucose
row,Compound,outcome
1,COc1cc(-c2cc(C(=O)Nc3cccc(-c4nn[nH]n4)c3)c3ccccc3n2)cc(OC)c1OC,inactive
2,CCOC(=O)c1ccccc1NC(=O)c1cc(-c2cc(OC)c(OC)c(OC)c2)nc2ccccc12,inactive
3,COc1cc(-c2cc(C(=O)Nc3cccc(C(C)=O)c3)c3cccc(Cl)c3n2)cc(OC)c1OC,inactive
4,CCNC(=O)c1cccc(NC(=O)c2cc(-c3cc(OC)c(OC)c(OC)c3)nc3ccccc23)c1,active
5,COc1ccc2c(c1OC)C(=O)N1c3ccccc3C(=O)N(Cc3ccccc3C)C21 (configuration not stated),active
6,CCOC(=O)c1cccc(NC(=O)CNC(=O)c2cc(-c3cc(OC)c(OC)c(OC)c3)nc3c(Cl)cccc23)c1,inactive
7,COc1cc(-c2cc(C(=O)NCC(=O)Nc3cccc(C(C)=O)c3)c3cc(F)ccc3n2)cc(OC)c1OC,active
8,COc1ccc2c(c1OC)C(=O)N1c3ccccc3C(=O)N(Cc3ccc(F)cc3)C21 (configuration not stated),inactive
9,CCOC(=O)c1cccc(NC(=O)c2cc(-c3cc(OC)c(OC)c(OC)c3)nc3c(Cl)cccc23)c1,inactive
10,COc1ccc2nc(-c3cc(OC)c(OC)c(OC)c3)cc(C(=O)NCC(=O)Nc3cccc(C(C)=O)c3)c2c1,active
11,CCOC(=O)c1cccc(NC(=O)c2cc(-c3cc(OC)c(OC)c(OC)c3)nc3ccc(OC)cc23)c1,inactive
12,COc1ccc2c(c1OC)C(=O)N1c3ccccc3C(=O)N(Cc3ccccn3)C21 (configuration not stated),inactive
13,CCOC(=O)c1cccc(NC(=O)CNC(=O)c2cc(-c3cc(OC)c(OC)c(OC)c3)nc3ccc(F)cc23)c1,active
14,COc1ccc2c(c1OC)C(=O)N1c3ccccc3C(=O)N(Cc3ccccc3Br)C21 (configuration not stated),inactive
15,COC(=O)CNC(=O)c1cc(-c2cc(OC)c(OC)c(OC)c2)nc2ccccc12,inactive
16,COc1ccc2c(c1OC)C(=O)N1c3ccccc3C(=O)N(Cc3ccc(C)cc3C)C21 (configuration not stated),inactive

row,Compound,outcome
1,COc1ccc2c(c1OC)C(=O)N1c3ccccc3C(=O)N(Cc3cccc(Cl)c3Cl)C21 (configuration not stated),active
2,COc1ccc2c(c1OC)C(=O)N1c3ccccc3C(=O)N(Cc3ccccc3Cl)C21 (configuration not stated),active
3,COc1ccc2c(c1OC)C(=O)N1c3ccccc3C(=O)N(Cc3cccc(C)c3)C21 (configuration not stated),inactive
4,CCOC(=O)c1cccc(NC(=O)CNC(=O)c2cc(-c3cc(OC)c(OC)c(OC)c3)nc3ccccc23)c1,inactive
5,CCOC(=O)c1cccc(NC(=O)c2cc(-c3cc(OC)c(OC)c(OC)c3)nc3ccc(Br)cc23)c1,inactive
6,COc1ccc2c(c1OC)C(=O)N1c3ccccc3C(=O)N(Cc3cccc(F)c3)C21 (configuration not stated),active
7,COc1ccccc1CN1C(=O)c2ccccc2N2C(=O)c3c(ccc(OC)c3OC)C12 (configuration not stated),active
8,CCOC(=O)c1cccc(NC(=O)CNC(=O)c2cc(-c3cc(OC)c(OC)c(OC)c3)nc3ccc(OC)cc23)c1,active
9,CCOC(=O)c1cccc(NC(=O)c2cc(-c3cc(OC)c(OC)c(OC)c3)nc3cc(Cl)ccc23)c1,inactive
10,COc1cc(-c2cc(C(=O)Nc3cccc(C(C)=O)c3)c3cc(C)ccc3n2)cc(OC)c1OC,inactive
11,COc1ccc2c(c1OC)C(=O)N1c3ccccc3C(=O)N(Cc3ccccc3)C21 (configuration not stated),inactive
12,CCOC(=O)c1cccc(NC(=O)c2cc(-c3cc(OC)c(OC)c(OC)c3)nc3ccccc23)c1,inactive
13,COc1cc(-c2cc(C(=O)Nc3cccc(C(N)=O)c3)c3ccccc3n2)cc(OC)c1OC,inactive
14,COc1ccc2c(c1OC)C(=O)N1c3ccccc3C(=O)N(Cc3c(Cl)cccc3Cl)C21 (configuration not stated),inactive
15,COc1ccc2c(c1OC)C(=O)N1c3ccccc3C(=O)N(Cc3ccc(C)cc3)C21 (configuration not stated),inactive
16,COc1cc(-c2cc(C(=O)NCC(=O)Nc3cccc(C(C)=O)c3)c3cc(Br)ccc3n2)cc(OC)c1OC,active
